Compounds with a hit are over-represented: about 5.6% of the library has one in this group of screens.
PfG6PD inh = PfG6PD enzyme inhibitors, primary screen, biochemical, fluorescence intensity, uHTS. PfGluPho enzyme, NADPH resazurin-diaphorase fluorescence. AID 504690, 2011. glucose-6-phosphate dehydrogenase-6-phosphogluconolactonase (Plasmodium falciparum 3D7). inhibition, % at 20 µM. 350,000 tested, 0.78% active;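 active = inhibition reaching at least a set limit at 20 µM in the primary screen, cut at about 59% in these data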
PHOSPHO1 block = PubChem AID 1565; recombinant PHOSPHO1, absorbance phosphatase assay; inhibition, % at 13.3 µM; Phosphoethanolamine/phosphocholine phosphatase (Homo sapiens), Q8TCT1; 290,000 tested, 1.1% active; in the data active = inhibition above about 60%
Target sequence (Q8TCT1 whole entry, looked up): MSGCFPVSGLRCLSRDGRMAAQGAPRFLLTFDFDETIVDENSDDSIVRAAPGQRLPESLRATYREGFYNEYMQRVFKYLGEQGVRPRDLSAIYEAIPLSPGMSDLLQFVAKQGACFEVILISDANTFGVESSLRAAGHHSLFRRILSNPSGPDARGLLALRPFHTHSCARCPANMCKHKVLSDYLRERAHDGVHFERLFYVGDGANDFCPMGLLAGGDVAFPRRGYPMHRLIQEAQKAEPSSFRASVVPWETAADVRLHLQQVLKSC
PfM18AAP inh = PfM18AAP inhibitors, malaria aminopeptidase, primary screen, biochemical, QFRET, recombinant enzyme | H-Glu-NHMec fluorogenic cleavage | 290,000 tested, 1.2% active | M18 aspartyl aminopeptidase (Plasmodium falciparum 3D7) | inhibition, % at 7.35 µM;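 active = inhibition above the campaign mean inhibition over all tested compounds plus 3 SD, cut at about 28% in these data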
H9c2 protect = cardioprotection against H2O2-induced cell death, primary screen, uHTS, H9c2 cells, ATPLite luminescence. H9c2 cardiomyocytes, H2O2 injury protection, 2 h. protection from H2O2 cell death, % at 20 µM. 360,000 tested, 0.63% active;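 active = compounds giving at least 50% protection of heart cells from peroxide-induced death in the single-dose screen, raw or plate-pattern-corrected value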
ALR inh = inhibitors of human ALR sulfhydryl oxidase, primary screen, biochemical, H2O2 detection, HRP-luminol luminescence, single point | FAD-linked sulfhydryl oxidase ALR (Homo sapiens), P55789 | purified ALR, DTT oxidation | inhibition, % (no concentration beside the values) | 290,000 tested, 3.8% active;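 active = mean replicate inhibition above about 79%, with every replicate also reaching it, limit read from the data; inconclusive = only one of the two criteria met; inactive = mean below limit and not every replicate reaching it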
Target sequence (P55789 whole entry, looked up): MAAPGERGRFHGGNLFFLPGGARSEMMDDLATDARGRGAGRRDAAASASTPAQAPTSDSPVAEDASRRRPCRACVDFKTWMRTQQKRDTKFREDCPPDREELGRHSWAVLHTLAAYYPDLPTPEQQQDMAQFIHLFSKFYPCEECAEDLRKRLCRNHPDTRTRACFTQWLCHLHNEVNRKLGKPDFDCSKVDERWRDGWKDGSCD
Each line names hits and unclear results; the compound was inactive in the other large screens.

Cc1c(C(=O)N(C)C)c2cc(Cl)ccc2n1O	ALR inh 98
Cc1[nH]n(-c2ccccc2)c(=O)c1-c1ccccc1	none
CCOC(=O)C1C(=O)CC(C)(O)C(C(=O)OCC)C1c1ccc(F)cc1 (stereo not given)	none
COC(=O)N1C(=O)[C@](c2ccsc2)(C(C)C)N1C(=O)OC	PHOSPHO1 block 66.8
CCS(=O)(=O)C1=NSC2=NC(=O)/C(=C\c3ccc(OS(=O)(=O)c4ccccc4)c(OC)c3)C(=N)N21	ALR inh 97
NC1=NN=C(c2ccc3c(c2)OCCO3)CS1	ALR inh 99
CC(=O)COc1cc(C)cc2oc(=O)cc(-c3ccccc3)c12	none
Cc1ccc(NC2CCCN(C(=O)c3cc(C(C)C)[nH]n3)C2)cc1C (stereo not given)	ALR inh 99
CCOC(=O)c1[nH]c2cc(OC)c(OC)cc2c1NC(=O)c1ccc2c(c1)OCO2	PHOSPHO1 block 68
Cc1cccc(OCC(=O)Nc2cccc(O)c2)c1	none
O=C(C1=C(O)C(=O)N(CCCN2CCOCC2)C1c1ccc(Cl)cc1)c1cc2ccccc2o1 (stereo not given)	ALR inh 92 (no result: H9c2 protect)
Cc1ccccc1Nc1nc(-c2ccccc2)c(C(=O)Nc2cccnc2)s1	none
CCCC(=O)Nc1ccc2nc(SCC(=O)Nc3nccs3)sc2c1	ALR inh 98.8
CCn1c(CCCc2ccc(OC)c(C)c2)n[nH]c1=S	PfM18AAP inh 29
CCOc1cc(C(=S)N2CCOCC2)cc(Br)c1OS(=O)(=O)c1ccccc1	none (no result: PHOSPHO1 block, ALR inh)
COc1ccc(NC(=O)CNC(=O)Cc2cccc3ccccc23)c(OC)c1	none (no result: PHOSPHO1 block, PfM18AAP inh)
CCOC(=O)CSc1nc2c(sc(=S)n2-c2ccccc2)c(=O)n1-c1ccc(OC)cc1OC	PfG6PD inh 65, PfM18AAP inh 30 (no result: ALR inh)
Cc1cc(C)cc(NC(=O)CSc2ncc(S(=O)(=O)c3ccccc3)c(=O)[nH]2)c1	ALR inh 99 (no result: PfG6PD inh, H9c2 protect)
O=S(=O)(c1ccc(Cl)s1)N1CCC(Cc2ccccc2)CC1	ALR inh 97
O=C(NCc1ccc2c(c1)OCO2)C1CC(=O)N(C2CCCC2)C1 (stereo not given)	PHOSPHO1 block 63.9
COc1ccc([N+](=O)[O-])cc1NC(=O)CSc1nc(C)cc(C)n1	PfM18AAP inh 30 (no result: ALR inh)
Clc1c(CSc2nc3ccccc3o2)nc2ccccn12	ALR inh 98
COc1ccc(C(=O)NC(=S)Nc2ccc(N3CCOCC3)cc2)cc1Cl	none (no result: ALR inh)
c1ccc(Oc2ccccc2-c2cc(NCCc3cccnc3)n3nccc3n2)cc1	none (no result: PfG6PD inh, PHOSPHO1 block, PfM18AAP inh, ALR inh)
Cc1csc(=Nc2ccccc2)n1CCCN1CCCC1=O	ALR inh 99
Cc1cc(C(=O)CSc2nnnn2C)c(C)n1CCc1ccc(Cl)cc1	PHOSPHO1 block 82
Nn1cc(-c2ccccc2)nc1SCC(=O)NC1CCS(=O)(=O)C1 (stereo not given)	PHOSPHO1 block 88 (no result: ALR inh)
O=C(Cc1ncc(C(F)(F)F)cc1Cl)NNc1cccc(F)n1	none (no result: ALR inh)
CCC[C@H]1CN(c2ccc(Br)cc2)C(=O)[C@@H]1CC(=O)NC	none (no result: PHOSPHO1 block, PfM18AAP inh, ALR inh)
CCOC(=O)CSc1nnc(Cc2ccc(OC)cc2)n1-c1ccccc1	PHOSPHO1 block 79
CN(C)CC(C)(C)CN=Cc1c(O)[nH]c2ccccc12	ALR inh 99
N#Cc1ccc(Cl)cc1NC(=O)CN1C(=O)C(=O)N(CCC2=CCCCC2)C1=O	none (no result: PHOSPHO1 block, PfM18AAP inh, ALR inh)
CCN(CC(=O)Nc1c(F)cccc1F)C(=O)Cc1ccc2c(c1)CCC2	none (no result: PHOSPHO1 block, PfM18AAP inh)
Nc1ccc2nc(CCCO)[nH]c2c1	ALR inh 99
CN(Cc1ccc(F)cc1)S(=O)(=O)c1ccc2[nH]c(=O)[nH]c2c1	none (no result: PHOSPHO1 block, PfM18AAP inh, ALR inh)
Cc1ccc(S(=O)(=O)Oc2ccc(/C=C3/C(=N)N4C(=NC3=O)SN=C4S(C)(=O)=O)cc2)cc1	ALR inh 98
CCc1nc(C(N)=O)c2[nH]c(=O)n(-c3ccccc3F)c2n1	none (no result: ALR inh)
Cc1cc(O)c(C(C)C)cc1N=C1CSC(=O)N1	PHOSPHO1 block 87
CC(OC(=O)Cn1[nH]c(=O)c2ccccc2c1=O)C(=O)Nc1ccc(Cl)cn1 (stereo not given)	H9c2 protect 52 (no result: PHOSPHO1 block, PfM18AAP inh)
CC(=O)Oc1c(-c2ccc(Br)o2)oc2ccccc2c1=O	H9c2 protect 58
COc1cc(/C=N/N2CCN(c3ccccc3)CC2)cc(OC)c1OC(C)=O	ALR inh 97.4
Cn1c(SCC(=O)NCc2ccccc2)ncc(C(=O)Nc2ccccc2)c1=O	none (no result: PHOSPHO1 block, PfM18AAP inh)
COc1cc(C2c3sc(=O)[nH]c3SC3C(=O)N(c4ccc(Br)cc4)C(=O)C32)ccc1O (stereo not given)	PfM18AAP inh 28
COc1c(O)cccc1/C=N/NC(=O)Cn1ccnc1C	H9c2 protect 57.0
Cc1ccccc1CNC(=O)c1ccc2sc([C@H]3C[C@H](O)[C@@H](CO)O3)nc2c1	none (no result: PfG6PD inh, PHOSPHO1 block, PfM18AAP inh, ALR inh)
COc1ccc(OCC(O)CN2CCN(c3ccccc3)CC2)cc1 (stereo not given)	none
CCOc1cc(/C=C2\SC(=S)N(N3CCOCC3)C2=O)ccc1O	none
CCOc1ccc(NC(=O)CC)cc1	none (no result: PfG6PD inh, H9c2 protect)
COCCN(C(=O)COC(=O)c1cc2ccccc2cc1O)c1c(N)n(Cc2ccccc2)c(=O)[nH]c1=O	none (no result: PHOSPHO1 block, PfM18AAP inh)
CC(C)c1ccc(NC(=O)[C@@H]2CCC(=O)N2C2OC(=O)c3ccccc32)cc1 (stereo not given in full)	none (no result: ALR inh)
COc1ccc(S(=O)(=O)NCC2CCCN(Cc3cccc(C(C)=O)c3)C2)cc1 (stereo not given)	ALR inh 76
CCOC(=O)N1CCC(Nc2c(NCCCN(CC)c3cccc(C)c3)c(=O)c2=O)CC1	ALR inh 99
COc1cc(NC(=O)CCC(=O)c2cccs2)cc(OC)c1	none
COc1cc(-c2nc3ccccn3c2N)ccc1O	none (no result: ALR inh)
Cc1ccc(C(=O)NC2CCCC2)s1	none
O=C(CCc1nc2ccccc2c(=O)[nH]1)Nc1ccc(N2CCCCC2)cc1	H9c2 protect 50
CCOc1ccc(NC(=O)C(C)Sc2nccn2C)cc1 (stereo not given)	none
Cc1nc(-c2ccccc2)nc2sc(C(=O)c3ccc(F)cc3)c(N)c12	none
CCOc1ccccc1NC(=O)Cn1[nH]c(=O)c2ccccc2c1=O	none (no result: PfG6PD inh)
CN(CC(=O)Nc1ccc(F)c(F)c1F)C(=O)CCCc1nc2ccccc2c(=O)[nH]1	none (no result: PHOSPHO1 block, PfM18AAP inh)
O=C(c1c(F)cccc1F)N1CCN=C1SCc1ccccc1	none
C=CCn1c(-c2cccc(OC)c2)n[nH]c1=S	ALR inh 96
O=C(/C=C/c1ccco1)Nc1sc2c(c1C(=O)O)CCC2	ALR inh 97.6
O=C(Nc1ccc2nc(C(F)(F)F)[nH]c2c1)[C@@H]1O[C@H](CO)[C@@H](O)[C@H]1O	none (no result: PfG6PD inh, PHOSPHO1 block, PfM18AAP inh, ALR inh)

Source: PubChem BioAssay
